Over roughly 59,000 sequences, the read-out has its median near -0.00055; the lowest 2% begin near -2. Only a selection was taken, and the lowest values are over-represented in it overall.
experiment: Identification of proteins required for the processing of the EWS-FLI1 nascent transcript; settings: TC32 Ewing sarcoma NR0B1-luc vs CMV-luc (EWS-FLI1 target promoter against control promoter), 48 h; screened at 20 nM (by protocol);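 also: robust z of luciferase light less the median z of siRNAs with the same seed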
Outline: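 Genome-wide siRNA screen (Ambion v4.1, three siRNAs per gene, 20 nM final, RNAiMax) in Ewing sarcoma TC32 cells carrying NR0B1-promoter or CMV-promoter luciferase; OneGlo luciferase read 48 h post-transfection. Data normalized, z-score-MAD transformed and seed-adjusted.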

Sequence	seed-corrected z-score
UAUUAUUGUCUGGAACAUC against C12orf57	0.301
UAGAUCACCAAGCCCUUCC against EFNB1	-0.0268
AAACUGGUCAUCAUCCACC against SIKE1	0.42
UGGGAUCUCAGCUGUAUCC against XAGE1E	-2.37
AAAUGUACACCAUAUAAGC against ELOVL6	-2.75
UUCACUCUCAAACUGGUCC against CNOT3	-0.499
UUGGAAUCAGUCAUGCUCA against SFTPD	0.0218
UGAGUGUAGAGCAGCCACU against NEU2	-2.8
UACUCGACCUUCUUUCACC against PPP3CB	0.354
UUCAUGUCCACGUUGACCA against PLCD3	-0.387
UCCUUGACCAGAAAUCUCA against TRIM31	-0.472
UCACUUGAUAACAAUCUCC against ZCWPW2	-0.645
UCAGGAUAAAGAUUGUCGC against KDM4A	1.62
ACAGCUAACAUGGACACUC against SHTN1	0.393
UUGUUAAUCUGGUCAAUUG against GRM8	0.169
UAAGUCCCAAUUCACUCUC against FAM134B	2.19
UAUCGAAGAUAAAUCAGCC against SLC7A11	0.269
AACACUAUUUAGCUCAUUC against TARBP1	0.0464
AUAGGAGAUCGCAUCGCCC against CACFD1	-0.00387
UUAGCAAGCAUCCUUUCGC against LTN1	-0.45
UGUUCUUUAAGCCUUUCCA against BLOC1S5	-0.0488

Sequence	seed-corrected z-score
UUUCUAGCUAAGGUCAAAC against SHOC2	-0.857
AAAUGGUCCAGCAAAUUCU against NPPA	0.589
UUUGUAAGGUUGCUGAUCG against CLIP1	0.221
UUGGUAGGCAUCGUAGUAG against CLDN2	0.894
UGAGUGAUAGUCUAGACUC against SOX9-AS1	0.0191
UAUAGUUAAAUCCAUCAUC against CALU	0.272
UCCAGUUGUAUGUAAGGGC against ZDHHC6	-1.09
AGUUCACUAAGUCAAUAGC against TMEM44	-1.14
UAUGAAGAGGAGACCAACC against PSMD10	-0.0551
AAUCUCACAACAGUUAUGG against MTMR8	0.0648
UACAUGGUAAUAACUUUUC against MARCKS	-0.217
AAUUGUUCACUGACCAGGC against WNT8A	-0.645
UCAAAGGUCACGGUCAGGA against PRDM15	-1
UGCGGAUCAAGUCUGAGAC against MSH5	-0.442
AUUCACACCAGUAUUAGUG against KIAA1456	0.152
AAAACUAUUGGUUUCUUCC against GCOM1	-0.0313
UUGGGUUCGAUAUCUGCUU against CALML4	0.413
UGUUUGAUCUGUAAAAUGG against C15orf32	-1.58
UUAUUUCUCAGCUCGUUGG against STX6	-2.43
UGCUUUUUCAUGGACCACC against SOD1	-3.09
UGGGAUUCAAGAUCUCCUC against NGEF	-3.75

Sequence	seed-corrected z-score
UAUAGGUGUAGAUUACAGG against OR13G1	-0.49
UCUGGAGUUCUCAUUAGAC against IRF7	0.205
UAUUACUCAGCAGCUUUGC against TIPIN	-0.378
UUCUUGUUCACUCUAAUUU against NFIC	0.384
UAGCCGCUGACUUUGAUGC against SLC39A13	0.264
UUGCAAUGCAUGGUGCACC against FAM136A	-1.35
AUAGGCAGCAGUGCACUCG against 5-Sep	-1.81
UCUGUUUCAUUUACUUUGC against PRSS44	0.238
UAUGAUACACUGGUAGGGU against ZNF684	-2.38
AUCCAGAUUAGUUUCCCUC against VIM	-2.52
UGAUAUAGGAGUUAGACUG against KRTAP2-2	0.0896
UUUAUGGGCUCUUUUGACG against ENPP5	-0.349
AUAGAUACAGGUGAUGCAG against EGLN2	1.45
UUCAUAUAUACUCUGAUUC against C1DP3	0.587
UGCAAUAGCAGAGUAUUCC against UBE2Q1	0.662
UCAGCACACUGUCAGGUAC against USB1	0.878
UGUCUUUCAAACGUAGGCC against ZNF792	-3.5
AGUCUUAUCAGCACCCUUU against MTPN	-11.9
UAAAGAUUACCUGAGACCG against FBXO36	0.489
UUUGGGUCGUUGUACAUCU against AGBL4	-2.02
UGACUUGACUCCGAUCUGC against AP2A1	-0.384

Sequence	seed-corrected z-score
UUUGAUACAGUAUCUACAG against DVL1	0.326
UGCGUGAACCUCUUGAACA against TNFAIP2	0.027
UUCGAUCACCAUAUACUCC against KCNA3	0.36
UAAGCUAUUUCCUCGGCUC against MTCH2	0.402
AUUGAUGUCAAUCACAUGC against PCDHGA3	-0.895
UCACUAGCAAGGUUCUCCC against LARP4B	0.24
AUGCUUAUAAUGACCACCA against SLC51B	-2.22
UGACUGACACUUUCAAAGC against SHC1	-0.358
UCCCAUACCAUCCACAGUG against SGCZ	0.248
AUUGGAGGCACUGCACUCG against NTM	0.224
UUUUUGAACAUGGUAACAG against RPL31P7	1.16
UAGUGGAAGACGGAAAAGU against SFN	-0.0924
ACAGUUGCAACUUCCAUGC against KCND2	-2.77
UGCUGGGUCAGAUGUCUCC against ARHGAP9	0.0212
UCGUUGAUCACAAUUAGCU against ADAM11	0.436
UUUUGUAUGUAGACAUUGG against DEFB135	-0.8
UGAUUAGUCACCAAAGUCC against ATF7IP	-1.24
UGUCCAGAUAAGGAGACGC against PINLYP	-1.21
AUAGUUGCCGGUGCUCACC against PICK1	-3.04
UGGGUUCUCAGGAACGGGU against PNKD	1.76
UCCUUUACCGAUUUCAGUU against XRCC3	-0.609

— PubChem BioAssay AID1159506 (National Center for Advancing Translational Sciences (NCATS), 2015)
